In the supplement of paper PMC6522484:
“And” between values parts separate entries of the source, which are not always exact repeats. Equal entries are not always repeated. ± gives the standard deviation of the averaged measurements.

Experiments:
DLD1 [1] = assay: cell viability (CellTiter-Glo) relative to plate median (fraction of plate median); higher = more viable cells; settings: 5 µM; treatment time 24 h; reporter: 7TFP
Method in brief: (§1)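 Values are well luminescence normalised to the plate median, from either a firefly luciferase or a CellTiterGlo readout on parallel plates. The cells, colorectal cancer lines stably transduced with lentiviral 7TFP or TCF4/Wnt firefly luciferase reporters, were treated with library compounds at a final 5 µM for 24 h. The mean of two independent replicates is listed.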

HCT116 [2] = assay: as above; settings: 5 µM; treatment time 24 h; reporter: TCF4/Wnt
Method in brief: as §1

SW480 [3] = assay: as above; settings: 5 µM; treatment time 24 h; reporter: 7TFP
Method in brief: as §1

DLD1 [4] = assay: TCF/Wnt firefly luciferase reporter signal relative to plate median (fraction of plate median); higher = higher Wnt reporter signal; settings: 5 µM; treatment time 24 h; reporter: 7TFP
Method in brief: as §1

SW480 [5] = assay: as above; settings: 5 µM; treatment time 24 h; reporter: 7TFP
Method in brief: as §1

DLD1 [6] = assay: cell viability (CellTiter-Glo) relative to plate median (fraction of plate median); higher = more viable cells; settings: 10 µM, treatment time 24 h
Method in brief: (§2)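 Values are the mean of two independent replicates of luminescence normalised to the plate median with webcellHTS2, using the additive method without log transformation. They come from colorectal cancer cell lines stably transduced with lentiviral TCF/Wnt firefly luciferase reporters (7TFP or TCF4/Wnt), seeded in 384-well plates. After 24 h the cells got kinase inhibitor library compounds at a final 10 µM for 24 h, and parallel plates were read for firefly luciferase or CellTiterGlo on a Tecan F500.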

HCT116 [7] = assay: as above; settings: 10 µM; treatment time 24 h; reporter: TCF4/Wnt
Method in brief: as §2

SW480 [8] = assay: as above; settings: 10 µM; treatment time 24 h; reporter: 7TFP
Method in brief: as §2

DLD1 [9] = assay: TCF/Wnt firefly luciferase reporter signal relative to plate median (fraction of plate median); higher = higher Wnt reporter signal; settings: 10 µM, treatment time 24 h
Method in brief: as §2

HCT116 [10] = assay: as above; settings: 10 µM; treatment time 24 h; reporter: TCF4/Wnt
Method in brief: as §2

SW480 [11] = assay: as above; settings: 10 µM; treatment time 24 h; reporter: 7TFP
Method in brief: as §2

Row | Structure (SMILES) | cell viability (DLD1 [1]) | cell viability (HCT116 [2]) | cell viability (SW480 [3]) | TCF/Wnt firefly luciferase reporter signal (DLD1 [4]) | TCF/Wnt firefly luciferase reporter signal (SW480 [5]) | cell viability (DLD1 [6]; reporter: 7TFP) | cell viability (DLD1 [6]; reporter: TCF4/Wnt) | cell viability (HCT116 [7]) | cell viability (SW480 [8]) | TCF/Wnt firefly luciferase reporter signal (DLD1 [9]; reporter: 7TFP) | TCF/Wnt firefly luciferase reporter signal (DLD1 [9]; reporter: TCF4/Wnt) | TCF/Wnt firefly luciferase reporter signal (HCT116 [10]) | TCF/Wnt firefly luciferase reporter signal (SW480 [11])
1 | O=C(NOC[C@H](O)CO)c1ccc(F)c(F)c1Nc1ccc(I)cc1F | 1.1 ± 0.064 | 0.895 ± 0.05 | 1.03 ± 0.05 | 1.34 ± 0.22 | 1.47 ± 0.071 |  |  |  |  |  |  |  | 
2 | Cc1c(CN2CCN(C(=O)[C@H](C)O)CC2)sc2c(N3CCOCC3)nc(-c3cnc(N)nc3)nc12 |  |  |  |  |  | 0.999 ± 0.13 | 0.9185 ± 0.0064 | 0.679 ± 0.16 | 1.1 ± 0.092 | 0.287 ± 0.056 | 0.419 ± 0.11 | 0.577 ± 0.21 | 0.764 ± 0.017
3 | CN1CCN(c2ccc3nc(-c4c(N)c5c(F)cccc5[nH]c4=O)[nH]c3c2)CC1 [Dovitinib (TKI-258)] |  |  |  |  |  | 0.901 ± 0.18 | 0.908 ± 0.033 | 0.748 ± 0.27 | 1.02 ± 0.11 | 1.26 ± 0.23 | 1.3 ± 0.092 | 0.97 ± 0.042 | 1.39 ± 0.6
4 | C[C@@H]1CCN(C(=O)CC#N)C[C@@H]1N(C)c1ncnc2[nH]ccc12 |  |  |  |  |  | 1.02 and 1.09 | 1.07 and 1.1 | 1.21 and 1.14 | 0.9 and 0.972 | 1.06 and 1.04 | 0.874 and 0.875 | 1.18 and 1.36 | 0.736 and 0.979
5 | COc1cc2ncnc(Nc3ccc(F)c(Cl)c3)c2cc1NC(=O)/C=C/CN1CCCCC1 |  |  |  |  |  | 0.875 ± 0.16 | 1 ± 0.12 | 0.993 ± 0.024 | 1.16 ± 0.16 | 0.615 ± 0.035 | 0.531 ± 0.092 | 0.548 ± 0.0014 | 0.935 ± 0.071
6 | CCc1cc(Nc2nccc(-c3c(-c4ccc(OC)c(C(=O)Nc5c(F)cccc5F)c4)nc4ccccn34)n2)c(OC)cc1N1CCC(N2CCN(S(C)(=O)=O)CC2)CC1 |  |  |  |  |  | 0.925 ± 0.059 | 0.995 ± 0.12 | 1.1 ± 0.028 | 0.974 ± 0.066 | 0.939 ± 0.035 | 0.977 ± 0.047 | 1.25 ± 0.05 | 1.24 ± 0.085
7 | O=C(Nc1cccc(Nc2ncc(Br)c(NCCc3cnc[nH]3)n2)c1)N1CCCC1 |  |  |  |  |  | 1.07 ± 0.05 | 1.02 ± 0.071 | 0.932 ± 0.016 | 1.16 ± 0.05 | 1.74 ± 0.31 | 1.39 ± 0.38 | 1.97 ± 0.11 | 1.33 ± 0.13
8 | CC(C)c1cnn2c(NCc3ccccc3)cc(NCCCCCCN)nc12 |  |  |  |  |  | 1 ± 0.067 | 0.969 ± 0.073 | 1 ± 0.055 | 0.921 ± 0.041 | 1.27 ± 0.11 | 1.52 ± 0.028 | 0.988 ± 0.14 | 1.2 ± 0.17
9 | CC(=O)NCC(=O)N1[C@@H]2CC[C@H]1c1ccc(Nc3ncc(C(F)(F)F)c(NC4CCC4)n3)cc12 |  |  |  |  |  | 0.907 ± 0.028 | 1.04 ± 0.08 | 0.256 ± 0.13 | 0.877 ± 0.071 | 0.742 ± 0.09 | 1.24 ± 0.092 | 0.149 ± 0.0021 | 1.21 ± 0.11
10 | CCc1cnn2c(NCc3ccc[n+]([O-])c3)cc(N3CCCC[C@H]3CCO)nc12 |  |  |  |  |  | 0.985 ± 0.13 | 1.06 ± 0.021 | 0.809 ± 0.27 | 1.34 ± 0.042 | 0.462 ± 0.029 | 0.304 ± 0.03 | 0.128 ± 0.063 | 0.61 ± 0.33
11 | Nc1ncnc2c1c(-c1cnc3[nH]ccc3c1)nn2C1CCCC1 |  |  |  |  |  | 0.8 ± 0.14 | 0.862 ± 0.063 | 0.489 ± 0.15 | 0.967 ± 0.15 | 0.322 ± 0.033 | 0.51 ± 0.084 | 0.21 ± 0.035 | 0.562 ± 0.064
12 | N#CC1(c2ccc(NC(=O)c3cccnc3NCc3ccncc3)cc2)CCCC1 [Apatinib (YN968D1)] |  |  |  |  |  | 1.14 ± 0.042 | 1.025 ± 0.0071 | 1.22 ± 0.035 | 0.912 ± 0.0092 | 0.975 ± 0.064 | 1.095 ± 0.0071 | 0.727 ± 0.39 | 0.761 ± 0.32
13 | Oc1cccc(-c2nc(N3CCOCC3)c3oc4ncccc4c3n2)c1 |  |  |  |  |  | 0.906 ± 0.036 | 0.917 ± 0.038 | 0.862 ± 0.15 | 1.12 ± 0.05 | 0.717 ± 0.061 | 0.954 ± 0.093 | 0.869 ± 0.012 | 1.1 ± 0.24
14 | Oc1c2ccccc2c2c3c(cccc13)N=N2 |  |  |  |  |  | 1.06 ± 0.099 | 1.01 ± 0.016 | 1.12 ± 0.021 | 0.931 ± 0.016 | 1.07 ± 0.14 | 1.18 ± 0.014 | 1.34 ± 0.23 | 1.06 ± 0.021
15 | Nc1nc(N)c2nc(-c3cccc(O)c3)c(-c3cccc(O)c3)nc2n1 |  |  |  |  |  | 1.06 ± 0.035 | 1.02 ± 0.029 | 1.22 ± 0.035 | 0.959 ± 0.025 | 1.08 ± 0.071 | 1.17 ± 0.057 | 1.23 ± 0.11 | 1.04 ± 0.14
16 | OCCn1cc(-c2cnc3nnn(Cc4ccc5ncccc5c4)c3n2)cn1 |  |  |  |  |  | 1.16 ± 0.035 | 1.01 ± 0.071 | 1.09 ± 0.028 | 0.905 ± 0.029 | 1.1 ± 0.11 | 1.07 ± 0.13 | 1.25 ± 0.028 | 1.05 ± 0.042
17 | CC[C@H](Nc1ncnc2[nH]cnc12)c1nc2cccc(F)c2c(=O)n1-c1ccccc1 |  |  |  |  |  | 1.05 ± 0.14 | 0.999 ± 0.086 | 1.11 ± 0.042 | 0.996 ± 0.02 | 0.977 ± 0.089 | 0.788 ± 0.024 | 0.777 ± 0.3 | 0.751 ± 0.26
18 | CN(C)c1ccc(-c2nc3ncc(Cl)c(N4CCN(CC(=O)Nc5nccs5)CC4)c3[nH]2)cc1 |  |  |  |  |  | 1.1 ± 0.05 | 1.04 ± 0.021 | 1.14 ± 0.028 | 0.96 ± 0.057 | 1.1 ± 0.3 | 1.1 ± 0.31 | 1.26 ± 0.17 | 1.16 ± 0.064
19 | CCS(=O)(=O)Nc1ccc2c(c1)/C(=C(/Nc1ccc(CN3CCCCC3)cc1)c1ccccc1)C(=O)N2 [Hesperadin] |  |  |  |  |  | 1.08 ± 0.13 | 1.14 ± 0.085 | 0.556 ± 0.2 | 0.873 ± 0.15 | 0.765 ± 0.36 | 0.902 ± 0.11 | 0.492 ± 0.031 | 0.557 ± 0.16
20 | CCN1CCN(c2ccc(Nc3cc(N(C)C(=O)Nc4c(Cl)c(OC)cc(OC)c4Cl)ncn3)cc2)CC1 |  |  |  |  |  | 1.36 ± 0.18 | 1.06 ± 0.071 | 1.16 ± 0.092 | 0.921 ± 0.033 | 1.24 ± 0.11 | 1.06 ± 0.51 | 0.852 ± 0.15 | 0.921 ± 0.12
21 | CCS(=O)(=O)c1cccc(-c2cc(C(=O)NC3CCN(C)CC3)c(C)c3[nH]c4ncc(C)cc4c23)c1 |  |  |  |  |  | 1.06 ± 0.071 | 1.1 ± 0.057 | 0.522 ± 0.23 | 0.965 ± 0.026 | 1.25 ± 0.078 | 1.215 ± 0.0071 | 0.565 ± 0.24 | 0.834 ± 0.1
